# Laboratory results published in PMC11006913.
# Positions count from the first letter of the chain named.
# Assays:
# Experiment in all cases: PBM; 200 nM protein, PBS
# Conditions in all cases: dsDNA, one strand shown
# PAX4 [1] = biological target: T1, PAX4 (Homo sapiens, UniProt O43316 9-242, R200K)
# T1 sequence: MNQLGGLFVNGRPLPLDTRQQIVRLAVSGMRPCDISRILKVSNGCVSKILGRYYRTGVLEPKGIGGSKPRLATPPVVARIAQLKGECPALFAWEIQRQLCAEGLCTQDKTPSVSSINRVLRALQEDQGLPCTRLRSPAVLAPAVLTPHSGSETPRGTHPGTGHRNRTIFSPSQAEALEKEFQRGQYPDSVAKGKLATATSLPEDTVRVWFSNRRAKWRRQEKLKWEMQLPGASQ
# PAX4 [2] = biological target: T2, PAX4 (Homo sapiens, UniProt O43316 9-242)
# T2 sequence: T1 sequence with K192R
# PAX4 [3] = biological target: T3, PAX4 (Homo sapiens, UniProt O43316 9-242, R200Q)
# T3 sequence: T1 sequence with K192Q
# PAX4 [4] = biological target: T4, PAX4 (Homo sapiens, UniProt O43316 9-242, R227W)
# T4 sequence: T1 sequence with K192R, R219W
# PRRX1 [5] = biological target: PRRX1 (Homo sapiens, UniProt P54821 80-166, F113S)
# PRRX1 [6] = biological target: PRRX1 (Homo sapiens, UniProt P54821 80-166)
# HOXC10 [7] = biological target: HOXC10 (Homo sapiens, UniProt Q9NYD6 254-340)
# ALX4 [8] = biological target: ALX4 (Homo sapiens, UniProt Q9H161 200-286)
# ALX4 [9] = biological target: ALX4 (Homo sapiens, UniProt Q9H161 200-286, Q225E)
# HOXC10 [10] = biological target: HOXC10 (Homo sapiens, UniProt Q9NYD6 254-340, K271E)
# Chain of HOXC10 (Homo sapiens, UniProt Q9NYD6 254-340, K271E) (Q9NYD6 254-340 K271E): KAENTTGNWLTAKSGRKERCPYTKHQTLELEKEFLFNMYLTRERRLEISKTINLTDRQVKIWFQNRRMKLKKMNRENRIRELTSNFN
# Chain of PRRX1 (Homo sapiens, UniProt P54821 80-166, F113S) (P54821 80-166 F113S): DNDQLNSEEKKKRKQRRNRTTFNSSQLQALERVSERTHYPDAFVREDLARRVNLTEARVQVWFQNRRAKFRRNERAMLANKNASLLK
# Chain of ALX4 (Homo sapiens, UniProt Q9H161 200-286, Q225E) (Q9H161 200-286 Q225E): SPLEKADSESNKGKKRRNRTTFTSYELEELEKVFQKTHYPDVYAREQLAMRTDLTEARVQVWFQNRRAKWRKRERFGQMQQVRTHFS
# Chain of ALX4 (Homo sapiens, UniProt Q9H161 200-286) (Q9H161 200-286): as the sequence (Q9H161 200-286 Q225E) above, with E26Q counted along it
# Chain of PRRX1 (Homo sapiens, UniProt P54821 80-166) (P54821 80-166): as the sequence (P54821 80-166 F113S) above, with S34F counted along it
# Chain of HOXC10 (Homo sapiens, UniProt Q9NYD6 254-340) (Q9NYD6 254-340): as the sequence (Q9NYD6 254-340 K271E) above, with E18K counted along it
sequence,measurement,setting,value
GGGGGCAA,binding signal,PAX4 [1],"9.18 upbm affinity estimate (log intensity, higher = more binding, comparable within an allelic series)"
same,binding signal,PAX4 [2],"9.24 upbm affinity estimate (log intensity, higher = more binding, comparable within an allelic series)"
same,binding signal,PAX4 [3],"9.19 upbm affinity estimate (log intensity, higher = more binding, comparable within an allelic series)"
same,binding signal,PAX4 [4],"9.17 upbm affinity estimate (log intensity, higher = more binding, comparable within an allelic series)"
CGGGCCCC,binding signal,PRRX1 [5],"9.02 upbm affinity estimate (log intensity, higher = more binding, comparable within an allelic series)"
same,binding signal,PRRX1 [6],"9.32 upbm affinity estimate (log intensity, higher = more binding, comparable within an allelic series)"
CCCCGGGG,binding signal,HOXC10 [7],"9.9 upbm affinity estimate (log intensity, higher = more binding, comparable within an allelic series)"
same,binding signal,ALX4 [8],"8.16 upbm affinity estimate (log intensity, higher = more binding, comparable within an allelic series)"
same,binding signal,ALX4 [9],"8.02 upbm affinity estimate (log intensity, higher = more binding, comparable within an allelic series)"
same,binding signal,HOXC10 [10],"9.91 upbm affinity estimate (log intensity, higher = more binding, comparable within an allelic series)"
CTCCGCCC,binding signal,PAX4 [1],"9.45 upbm affinity estimate (log intensity, higher = more binding, comparable within an allelic series)"
same,binding signal,PAX4 [2],"9.46 upbm affinity estimate (log intensity, higher = more binding, comparable within an allelic series)"
same,binding signal,PAX4 [3],"9.44 upbm affinity estimate (log intensity, higher = more binding, comparable within an allelic series)"
same,binding signal,PAX4 [4],"9.35 upbm affinity estimate (log intensity, higher = more binding, comparable within an allelic series)"
CGGGAAGC,binding signal,PRRX1 [5],"9.35 upbm affinity estimate (log intensity, higher = more binding, comparable within an allelic series)"
same,binding signal,PRRX1 [6],"9.64 upbm affinity estimate (log intensity, higher = more binding, comparable within an allelic series)"
CAGCGCCG,binding signal,HOXC10 [7],"9.95 upbm affinity estimate (log intensity, higher = more binding, comparable within an allelic series)"
same,binding signal,PAX4 [1],"9.2 upbm affinity estimate (log intensity, higher = more binding, comparable within an allelic series)"
same,binding signal,PAX4 [2],"9.2 upbm affinity estimate (log intensity, higher = more binding, comparable within an allelic series)"
same,binding signal,PAX4 [3],"9.26 upbm affinity estimate (log intensity, higher = more binding, comparable within an allelic series)"
same,binding signal,HOXC10 [10],"9.93 upbm affinity estimate (log intensity, higher = more binding, comparable within an allelic series)"
same,binding signal,PAX4 [4],"9.19 upbm affinity estimate (log intensity, higher = more binding, comparable within an allelic series)"
CTGGCCCA,binding signal,ALX4 [8],"8.03 upbm affinity estimate (log intensity, higher = more binding, comparable within an allelic series)"
same,binding signal,ALX4 [9],"8 upbm affinity estimate (log intensity, higher = more binding, comparable within an allelic series)"
CCCTCGGC,binding signal,PRRX1 [5],"9.22 upbm affinity estimate (log intensity, higher = more binding, comparable within an allelic series)"
same,binding signal,PRRX1 [6],"9.48 upbm affinity estimate (log intensity, higher = more binding, comparable within an allelic series)"
CAGGCCCG,binding signal,ALX4 [8],"8 upbm affinity estimate (log intensity, higher = more binding, comparable within an allelic series)"
same,binding signal,ALX4 [9],"7.92 upbm affinity estimate (log intensity, higher = more binding, comparable within an allelic series)"
